NS1 inh – inhibitors of influenza NS1 protein function; Potency, µM (highest dose often 46.1 µM), inactives show at the top dose activity, positive = more growth; actives 0.4% (n = 270,000); calls by dose curve; also: actives are rising curves; nearly all actives have a fitted effect of over 50% in size
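Compounds were scored for reversing the slow growth caused by influenza A NS1 in S. cerevisiae, measured by optical density at 600 nm. Assay medium contained 2% galactose at pH 6.0; NS1-free yeast of the same strain were the positive control.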
RE007 growth inh – less growth of the S. pombe RE007 Vpr strain. S. pombe RE007 Vpr strain, BacTiter-Glo ATP luminescence, 24 h. Potency, µM (doses to about 92.2 µM), without a hit: top-dose activity change, negative = less growth, actives largely listed as inhibitors. actives 0.21% (n = 360,000). AID 651644; active = well fitted falling curve with a large enough effect; inconclusive = small, poorly fitted or top-dose-only effect; inactive = no such curve, though single readings can be large or run the other way; also: % is scaled to controls: 0 for no effect and ±100 for the full control effect; nearly all actives have a fitted effect of over 50% in size
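Fission yeast strain RE007, carrying one chromosomally integrated HIV-1 vpr copy, was seeded at OD 0.01 in PMG+AL medium with 23 nL pinned compound. After 24 h at 30 °C and 99% humidity, viability was read by BacTiter-Glo luminescence.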
SARS PLP yeast – blocks SARS-CoV papain-like protease in a yeast assay. S. cerevisiae expressing SARS-CoV PLpro, growth rescue. Potency, µM (series often up to 32.9 µM), for the others: top-dose activity, positive = growth rescue, usual class: activators. AID 485353. actives 0.19% (n = 330,000); calls by dose curve; also: 0% is about no effect; nearly all actives have a fitted effect of over 55% in size
Pf growth 48h – P. falciparum growth inhibition at 48 hours (one generation); Potency, µM (doses to about 28.7 µM), for the others: at the highest dose activity change, negative = inhibition, most hits filed as inhibitors; actives 5.9% (n = 310,000); P. falciparum luciferase growth in erythrocytes, 48 h; also: % is scaled to controls: 0 for no effect and ±100 for the full control effect
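Firefly luciferase activity from engineered P. falciparum reports growth; inhibitors lower the luminescent signal. Cultures contained 2% hematocrit erythrocytes at 0.1% final parasitemia.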
Pf growth 96h – inhibits malaria parasite growth, 96 h. P. falciparum luciferase reporter growth, 96 h. Potency, µM (titrated, usually from 28.7 µM), for the others: at the top dose activity change, negative = inhibition, most hits filed as inhibitors. actives 6.9% (n = 320,000); also: % is scaled to controls: 0 for no effect and ±100 for the full control effect
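Readout is luminescence from an integrated firefly luciferase in P. falciparum. Red cells, 2% hematocrit and 0.05% parasitemia final, were cultured with compound through two parasite generations (96 hours) at 37 C, 5% CO2.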
Starred values were filed as active, the others as inactive; ? = inconclusive; / = no result shown; [ ] = dose if it differs, or a comment. The list is not random: actives were taken first. Their share in the collection is about 9.5%. Unless noted, calls follow the shape of the dose curve; as a rule, active = well fitted inhibition curve with a large enough effect; inconclusive = small, poorly fitted or top-dose-only effect, or another doubt; inactive = no such curve, though single readings can be large or run the other way. Potency is read from the fitted curve at half-maximal effect.

SMILES	NS1 inh	RE007 growth inh	SARS PLP yeast	Pf growth 48h	Pf growth 96h
O=C(NCc1ccccc1)C(=O)NCC1CCCN1S(=O)(=O)c1cccs1 (stereo unspecified)	/	-5.2%	4.5%	?	?
O=S1(=O)N[C@@H](c2ccccc2)COc2cc(Br)ccc21	/	0.2%	/	/	/
O=C(NCc1ccc(Cl)s1)c1cc(COc2c(F)cccc2F)on1	-2.0%	-16.0%	-0.6%	35.7%	?
Cc1ccc(CNc2nc(N)c([N+](=O)[O-])c(NCCO)n2)cc1	-0.8%	12.2%	0.0%	?	8.28µM*
COCCN(Cc1cn(C)nc1-c1ccccc1F)C(C)C	4.3%	-2.1%	-0.5%	60.2%	9.28µM*
CCOc1ccc(CN(C(=O)c2cc(=O)c3cc(C)cc(C)c3o2)C2CCS(=O)(=O)C2)cc1 (stereo unspecified)	-19.4%	8.7%	-3.5%	3.7µM*	0.2%
CCCC1(c2ccccc2)NC(=O)N(CC(=O)Nc2sc(-c3ccccc3)cc2C(=O)OCC)C1=O (stereo unspecified)	-0.7%	-11.2%	14.1%	?	/
CCOC(=O)C1CCN(C(=O)c2ccc(C)o2)CC1	/	14.2%	2.3%	/	/
Cc1ccc(NC(=O)COC(=O)c2ccc(Cl)nc2)cc1S(=O)(=O)N1CCCCC1	/	11.5%	0.3%	?	-14.5%
Cc1ccc(NC(=O)COc2ccccc2CNC(C)(C)CC(C)(C)C)cc1	-9.6%	-12.6%	1.7%	7.38µM*	/
CC(CCc1ccccc1)NC(=O)C1CCN(S(=O)(=O)N2CCCCC2)CC1 (stereo unspecified)	1.7%	5.4%	2.6%	?	1.04µM*
CCOC(=O)N/N=C/c1ccc(OC)c(O)c1	/	-21.1%	0.5%	53.5%	?
Nc1nnc(SCC(=O)NC2CCCCC2)n1-c1ccccc1	8.1%	3.8%	3.4%	13.9%	8.28µM*
COc1ccc(C(CNC(=O)C(C)Oc2ccc(Br)cc2)N2CCCCC2)cc1 (stereo unspecified)	/	-0.7%	0.1%	13.1µM*	?
COc1ccc(CNC(=O)c2nccnc2CO)cc1	6.3%	-11.3%	1.5%	19.1%	8.28µM*
COc1ccc(Cl)cc1NC(=O)c1ocnc1C	-10.7%	-4.2%	-7.1%	-2.0%	1.04µM*
Cc1ccccc1Nc1nc(-c2sc(NC(=O)c3ccco3)nc2C)cs1	?	-12.9%	-4.6%	11.7µM*	?
O=C(CCCCCN1C(=O)[C@@H]2Cc3ccccc3CN2C1=O)Nc1cccc(F)c1	-39.1%	7.4%	-5.0%	?	?
Cc1cc(C)c(C(=O)N2CCC(N3CCC(C(=O)NC(C)C)CC3)CC2)o1	-1.6%	-5.7%	1.0%	?	11.7µM*
CCOc1ccc2[nH]c(=O)c(CN(CC3COCCO3)C(=O)c3ccco3)cc2c1 (stereo unspecified)	-0.5%	0.3%	8.5%	2.2%	/
COc1ccc(N2CCN(C(=O)COC(=O)c3cccc(S(=O)(=O)Nc4cccc(C)c4)c3)CC2)cc1	/	20.3%	-3.0%	19.2%	21.6%
O=C(N/N=C/c1ccc([N+](=O)[O-])o1)c1cc(-c2ccc(-c3ccccc3)cc2)nc2ccccc12	?	1.6%	-5.4%	?	?
CN(C1=NC(=O)C(CC(=O)Nc2ccc(Br)cc2)S1)c1ccc(O)cc1 (stereo unspecified)	-6.8%	2.5%	0.8%	-11.3%	5.22µM*
COc1cc(-c2nc3cnccn3c2Nc2ccc(C)cc2)ccc1O	15.2%	-7.7%	-0.1%	?	/
Cc1[nH]c2ccccc2c1C(=O)C(C)OC(=O)c1ccc([N+](=O)[O-])o1 (stereo unspecified)	/	-17.0%	-26.4%	3.29µM*	?
SMILES	NS1 inh	RE007 growth inh	SARS PLP yeast	Pf growth 48h	Pf growth 96h
Cc1ccc(-n2cc(CN3CCNC(=O)CC3)c(-c3ccc(F)cc3)n2)cc1	-4.0%	6.3%	0.6%	?	?
O=[N+]([O-])c1ccc(Cc2ccccn2)c([N+](=O)[O-])c1	/	-1.1%	/	/	/
O=C(c1ccco1)N1CCN(C(=O)c2cc3ccccc3oc2=O)CC1	5.9%	1.8%	2.6%	10.3%	-14.6%
COc1ccc(S(=O)(=O)N(Cc2ccco2)Cc2cc3ccccc3[nH]c2=O)cc1	5.0%	-8.5%	-2.3%	2.2%	?
CC(Sc1nc(NCc2ccccc2)nc(N(C)C)n1)C(=O)Nc1ccccc1 (stereo unspecified)	19.7%	2.8%	3.4%	?	5.22µM*
Cc1ccc(C2(c3noc(CN(C)CC4CCCCO4)n3)CCCC2)cc1 (stereo unspecified)	-7.3%	-1.0%	-1.4%	?	?
C[C@H](NC(=O)c1nc[nH]c1C(=O)N[C@@H](Cc1ccccc1)C(=O)OC(C)(C)C)C(=O)OC(C)(C)C	?	-11.0%	-1.8%	7.38µM*	?
Cc1cc2cc(C(c3nnnn3C3CCCC3)N(Cc3cccnc3)Cc3ccco3)c(=O)[nH]c2cc1C (stereo unspecified)	7.5%	-18.5%	12.5%	/	2.33µM*
CCN=c1scc(C)n1/N=C/c1ccc(O)c(O)c1O	-13.9%	-27.0%	-4.7%	?	7.38µM*
Cc1ccc(-n2cc(CN(C)Cc3ncc[nH]3)c(-c3cccc(C)c3)n2)cc1	-0.9%	-0.7%	0.0%	2.62µM*	0.5%
COCCn1c(SCC(=O)Nc2ccc(S(=O)(=O)N(C)C)cc2)nc2ccccc21	2.2%	0.5%	-5.7%	/	4.15µM*
CCn1cc(C(=O)O)c(=O)c2cc(F)c(N3CCN(C(=S)NC(=O)c4ccccc4Br)CC3)cc21	8.3%	2.7%	2.9%	?	5.22µM*
CCOCc1c(C(=O)N2CCN(CC(=O)Nc3ccc(F)cc3)CC2)oc2ccccc12	/	-11.1%	-6.7%	?	?
O=C(O)c1cc(Cl)cc(Cc2cc(Cl)cc(C(=O)O)c2O)c1O	-3.2%	/	/	/	/
CCC(=O)N/C(=N\OCc1ccc(F)cc1)c1nonc1NC(=O)CC	15.7%	-25.5%	-4.2%	30.7%	36.1%
COCCn1c(C(C)C)nc2ccccc21	-2.3%	16.6%	-2.0%	19.9%	13.3%
CN(CC(=O)NC1(C)CCS(=O)(=O)C1)S(=O)(=O)c1ccc(Cl)cc1 (stereo unspecified)	/	2.2%	-8.3%	?	7.5%
COc1ccc(CC(NC(C)=O)C(=O)NC2CCN(S(=O)(=O)c3ccccc3)CC2)cc1OC (stereo unspecified)	1.0%	-4.8%	0.5%	1.2%	5.22µM*

Screening data deposited in PubChem by National Center for Advancing Translational Sciences (NCATS).
